13 compounds from PubChem BioAssay can be followed below.

Molecules are shown by their SMILES. Calls of active or inactive are those of the source. Unless noted, no rule for the calls is given here.

Assay [1] relates to Wnt5a (protein binding on small-molecule microarray). The assay is described as follows: Wnt5a binders on small-molecule microarray, primary screen, biophysical, 635/667 nm fluorescence (AID 1142).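 Also: fluorescence read at 667 nm with signal to noise per printed feature.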 To be noted: 635 nm fluorescence, higher = more signal.
The nature of assay [2]: cell viability in Huh7 cells, primary screen, cytotoxicity control for HCV replication inhibitor project, CellTiter-Glo luminescence, basal, 48 h (AID 1143).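 Also: Huh7 hepatoma cells carrying a hepatitis C replication reporter with no stimulus; test concentration not given here.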 To be noted: Huh7 HCV replicon, higher = more signal, called active from +8 up or from −8 down. (In general: Cellular ATP, detected with luciferase, serves as a proxy for viable cell number.)
Assay [3] in a line: P. aeruginosa biofilm formation inhibitors, primary screen, PAO1 strain, BacTiter-Glo luminescence, LB-PBS (AID 1144). The conditions noted are these: 12 h, higher = more signal.
A short description of assay [4]: CREB reporter modulators without forskolin, primary screen, cell-based, PC12, CRE-LacZ reporter, unstimulated (AID 1145). To be noted: no forskolin, luminescence, 4.5 h, higher = more signal, called active from +8 up or from −8 down.
Assay [5] is described as follows: CREB reporter modulators under forskolin, primary screen, cell-based, PC12, CRE-LacZ reporter, forskolin-stimulated (AID 1146).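 Also: PC12 cells with 6xCRE LacZ reporter stimulated by forskolin 10 µM; beta-galactosidase reporter signal reflecting CREB driven transcription.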 To be noted: luminescence, 4.5 h, higher = more signal, called active from +8 up or from −8 down.
For assay [6], the target named is Streptavidin (Streptomyces avidinii) (UniProt P22629). The assay can be described thus: streptavidin binders on small-molecule microarray, primary screen, artefact control for SMM compound annotation, biophysical, 635/667 nm fluorescence (AID 1147).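 Also: signal reflects streptavidin binding to arrayed compounds as a control protein.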 To be noted: streptavidin binding, higher = more signal.
Assay [7] is described as follows: small-molecule binders of probe aInhba, primary screen, biochemical, small-molecule microarray, 635/667 nm fluorescence (AID 1148).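 Also: score merges 667nm spot fluorescence with signal-to-noise for antibody binding to printed compounds.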 The conditions noted are these: higher = more signal.
Assay [8] deals with Torsin-1A (Homo sapiens) (UniProt O14656). The assay is described as follows: torsin A binders from cell lysate, primary screen, small-molecule microarray, wild-type, 635/667 nm (AID 1149). The conditions noted are these: COS7 hTOR1A-WT lysate, 635 nm fluorescence, higher = more signal.
For assay [9] the target is unchanged. The assay is described as follows: small-molecule binders of mutant TOR1A in lysate, primary screen, cell lysate, small-molecule microarray, COS7 lysate, 635/667 nm fluorescence (AID 1150).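 Also: score pools 667 nm emission and signal to noise measuring lysate protein binding.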 The conditions noted are these: COS7 hTOR1A mutant lysate, 635 nm fluorescence, higher = more signal.
The test system of assay [10] is Sonic hedgehog protein (Shh). The assay is described as follows: small-molecule binders of Shh protein, primary screen, biochemical, small-molecule microarray, 635/667 nm fluorescence (AID 1151).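 Also: Shh protein binding to compounds spotted on small-molecule microarray slides; score combines spot fluorescence intensity with signal-to-noise across triplicate slides.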 To be noted: small-molecule microarray binding, 635 nm fluorescence; higher = more signal.

Torsin-1A (Homo sapiens), sequence (O14656 whole entry, looked up): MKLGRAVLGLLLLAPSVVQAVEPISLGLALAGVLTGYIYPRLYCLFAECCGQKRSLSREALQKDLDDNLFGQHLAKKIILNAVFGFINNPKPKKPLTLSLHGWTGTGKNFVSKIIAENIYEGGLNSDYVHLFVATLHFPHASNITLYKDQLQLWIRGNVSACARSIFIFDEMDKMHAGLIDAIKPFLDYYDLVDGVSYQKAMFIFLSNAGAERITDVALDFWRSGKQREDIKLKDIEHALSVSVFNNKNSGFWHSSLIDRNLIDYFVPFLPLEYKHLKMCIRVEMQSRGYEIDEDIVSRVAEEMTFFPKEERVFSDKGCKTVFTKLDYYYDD
Streptavidin (Streptomyces avidinii), sequence (P22629 whole entry, looked up): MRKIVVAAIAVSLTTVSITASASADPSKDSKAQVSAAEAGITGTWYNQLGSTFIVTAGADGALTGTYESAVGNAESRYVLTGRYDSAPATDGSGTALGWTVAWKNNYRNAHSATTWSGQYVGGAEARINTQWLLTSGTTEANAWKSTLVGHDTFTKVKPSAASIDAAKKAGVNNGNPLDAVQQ

For the compound `COc1ccc([Si](C)(C)[C@@H]2[C@@H](CCO)O[C@]3(C(=O)N(Cc4cccc(N5C(=O)c6cccc7cccc5c67)c4)c4ccccc43)[C@H]2C)cc1`, the composite z-score in [1] was -0.101; in assay [6], -0.138; in [7] it was -0.128; with Torsin-1A (Homo sapiens) [8] it was -0.516; with Torsin-1A (Homo sapiens) [9] it was -0.252; in [10], 0.552. Besides, the z-score was -5.93 (inactive) in assay [2], 0.568 (inactive) in [3], 7.33 (inactive) in assay [4] and -0.24 (inactive) in assay [5].
Regarding `COC(=O)[C@@]1(Cc2ccc(OC)cc2)[C@H]2c3cc(C(=O)N(C)C)n(Cc4nc5ccccc5[nH]4)c3C[C@H]2CN1C(=O)c1ccccc1`, the composite z-score is 0.38 in assay [1]; 1.12 in assay [6]; 0.698 in assay [7]; 0.314 with Torsin-1A (Homo sapiens) [8]; 0.432 with Torsin-1A (Homo sapiens) [9]; -0.388 in assay [10]. Moreover, the z-score in assay [2] was -3.83 (inactive); in assay [3], 0.179 (inactive); in assay [4], -0.375 (inactive); in assay [5], -0.139 (inactive).
`C=CCOC(=O)[C@H]1[C@@H]2C(=O)O[C@@H](c3ccccc3)[C@@H](c3ccccc3)N2[C@@H](c2ccc(OCCOC(=O)[C@H]3C[C@H]4C(=O)N[C@@H](Cc5ccccc5)C(=O)N4[C@H]3c3cccc(OCCO)c3)cc2)[C@]12C(=O)Nc1ccc(I)cc12`: the composite z-score in assay [1] was 0.971; in [6] it was 0.309; in assay [7] it was -0.0112; with Torsin-1A (Homo sapiens) [8] it was 0.703; with Torsin-1A (Homo sapiens) [9], 0.815; in assay [10], 2.16. Moreover, the z-score in assay [2] is -0.441 (inactive); in [3], -0.283 (inactive); in assay [4], 0.688 (inactive); in assay [5] it was 0.144 (inactive).
Regarding `C=CCNC(=O)[C@H]1[C@@H]2C(=O)O[C@@H](c3ccccc3)[C@@H](c3ccccc3)N2[C@@H](c2ccccc2OCCO)[C@]12C(=O)N(C(=O)OCCOC)c1ccc(C#CC3=CCCCC3)cc12`, the composite z-score amounted to 0.356 in assay [1]; 1.08 in assay [6]; 0.423 in assay [7]; 1.02 with Torsin-1A (Homo sapiens) [8]; 0.798 in the assay with Torsin-1A (Homo sapiens) [9]; 0.826 in assay [10]. In addition, the z-score in [2] was -4.73 (inactive); in assay [3] it was 1.37 (inactive); in [4], -0.333 (inactive); in assay [5], 0.371 (inactive).
Turning to `COc1ccc([Si](C)(C)[C@@H]2[C@@H](CCO)O[C@]3(C(=O)N(Cc4cccc(N5C(=O)c6ccccc6Oc6ccccc65)c4)c4ccccc43)[C@H]2C)cc1`, the composite z-score in assay [1] is -0.193; in [6], -0.313; in assay [7], -0.251; with Torsin-1A (Homo sapiens) [8], -0.133; in the assay with Torsin-1A (Homo sapiens) [9] it was -0.548; in assay [10], -0.264. In addition, the z-score was -5.77 (inactive) in assay [2], -1.34 (inactive) in assay [3], 6.17 (inactive) in assay [4] and 0.291 (inactive) in assay [5].
As to `O=C1O[C@@H](c2ccccc2)[C@@H](c2ccccc2)N2[C@@H](c3ccccc3OCCO)[C@]3(C(=O)Nc4ccc(C#CCCO)cc43)[C@@H](C(=O)N3CCN(c4ncccn4)CC3)[C@H]12`, the composite z-score is 0.174 in assay [1]; 0.139 in assay [6]; -0.0448 in assay [7]; -0.566 with Torsin-1A (Homo sapiens) [8]; 0.224 in the assay with Torsin-1A (Homo sapiens) [9]; -0.105 in assay [10]. Moreover, the z-score in assay [2] was -2.33 (inactive); in assay [3], 0.608 (inactive); in [4], 0.478 (inactive); in assay [5], 2.99 (inactive).
Consider `COC(=O)[C@@]1(Cc2ccccc2)[C@H]2c3cc(C(=O)N4CCCC4)n(C[C@H](O)CO)c3C[C@H]2CN1C(=O)c1ccccc1`, for which the composite z-score is -0.303 in assay [1]; 1.29 in assay [6]; 0.163 in assay [7]; 0.677 with Torsin-1A (Homo sapiens) [8]; 1.4 with Torsin-1A (Homo sapiens) [9]; 0.139 in assay [10]. Further, the z-score in assay [2] was 0.0728 (inactive); in assay [3] it was -0.367 (inactive); in assay [4] it was 0.39 (inactive); in assay [5], 0.881 (inactive).
Take `O=C1c2ccccc2[C@@]2(Cc3ccccc3N(C3CC3)C2=O)[C@H](c2ccc(CO)cc2)N1C1CCCCC1`: the composite z-score in [1] is -0.157; in [6] it was -0.885; in assay [7], -0.0791; with Torsin-1A (Homo sapiens) [8], -0.822; with Torsin-1A (Homo sapiens) [9], -0.928; in [10] it was -0.309. Also, the z-score is 0.0786 (inactive) in [2], 0.122 (inactive) in [3], 0.145 (inactive) in [4] and 0.428 (inactive) in assay [5].
For the compound `[N-]=[N+]=NCc1ccccc1[C@H]1OC(c2ccc(OCCCO)cc2)=N[C@@]1(CCS(=O)(=O)c1ccccc1)C(N)=O`, the composite z-score was 0.524 in [1]; 1.8 in assay [6]; 0.182 in assay [7]; 1.87 with Torsin-1A (Homo sapiens) [8]; 1.76 in the assay with Torsin-1A (Homo sapiens) [9]; -0.384 in [10]. The z-score was -0.0602 (inactive) in assay [2], 0.456 (inactive) in [3], -0.678 (inactive) in assay [4] and 0.237 (inactive) in assay [5].
Consider `C=C(/C(=C/C[C@@H](OC(=O)c1ccncc1)c1ccc(OCCO)cc1)c1cc(C(=O)OC)ccc1OC)C(C)C`, for which the composite z-score is 0.308 in [1]; 0.747 in assay [6]; -0.271 in assay [7]; 0.0376 in the assay with Torsin-1A (Homo sapiens) [8]; 0.266 with Torsin-1A (Homo sapiens) [9]; 1.7 in assay [10]. Also, the z-score in [2] is -1.79 (inactive); in assay [3], -0.745 (inactive); in [4], 2.06 (inactive); in assay [5] it was 0.96 (inactive).
As to `O=C(CCCCCCC(=O)Nc1ccccc1)N/N=C/c1ccccc1`, the composite z-score was -0.343 in [1]; -0.184 in assay [6]; 0.0074 in assay [7]; 0.577 with Torsin-1A (Homo sapiens) [8]; 0.146 with Torsin-1A (Homo sapiens) [9]; 0.0351 in [10]. The z-score is 0.0796 (inactive) in assay [2], 0.99 (inactive) in [3], 5.11 (inactive) in [4] and 0.0631 (inactive) in assay [5].
Regarding `CC(=O)NCCCC[C@@H]1NC(=O)[C@@H]2C[C@H](C(=O)O)[C@H](c3ccc(O)cc3)N2C1=O`, the composite z-score in assay [1] was -0.734; in [6], -1.04; in [7] it was -0.335; in the assay with Torsin-1A (Homo sapiens) [8], -2.46; with Torsin-1A (Homo sapiens) [9], -2.19; in assay [10], -0.96. The z-score in assay [2] is 0.454 (inactive); in [3], -0.646 (inactive); in assay [4], -0.679 (inactive); in [5] it was 0.407 (inactive).
On to `O=C1O[C@@H](c2ccccc2)[C@@H](c2ccccc2)N2[C@@H](c3ccc(O)cc3)[C@]3(C(=O)Nc4ccc(C#CC5=CCCCC5)cc43)[C@@H](C(=O)N3CCN(c4ncccn4)CC3)[C@H]12`, for which the composite z-score in [1] was determined as 0.326; in [6], 0.448; in assay [7] it was 0.0633; with Torsin-1A (Homo sapiens) [8] it was 0.6; in the assay with Torsin-1A (Homo sapiens) [9], 0.836; in assay [10], 1.21. In addition, the z-score in assay [2] was -3.76 (inactive); in [3], -1.07 (inactive); in [4] it was -1.14 (inactive); in [5], -0.286 (inactive).
